According to PubChem BioAssay (NCI):
The panel holds about 79,000 compounds, 15% with a hit somewhere; the sample as a whole holds those more often. Values without a mark were called inactive. Active and inactive are the calls of the source. Cut-off read from the data, not from the text of the source: active = growth inhibition above about 70%; inactive = the rest.

What was measured:
[1] = NCI Yeast Anticancer Drug Screen. Data for the rad52 strain (AID 147);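 note: 0% = growth of vehicle-treated control cultures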; conditions: S. cerevisiae rad52 mutant growth inhibition, active compounds read high
Summary of the method: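 Vehicle-treated cultures served as the reference for growth inhibition of compound-exposed yeast bearing a DNA repair mutation.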

[2] = NCI Yeast Anticancer Drug Screen. Data for the wt1 strain (AID 149);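 note: 0% = growth of vehicle-treated wt1 cultures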; conditions: S. cerevisiae wt1 strain (SPY 50644) growth inhibition, active compounds read high
Summary of the method: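 wt1 strain grown with compound or vehicle; inhibition taken from the growth difference.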

[3] = NCI Yeast Anticancer Drug Screen. Data for the rad50EPP+ strain (AID 151);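 note: 0% = growth of vehicle-treated control cultures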; conditions: S. cerevisiae rad50 mutant strain, active compounds read high
Summary of the method: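 In this screen, rad50EPP+ yeast were exposed to compounds. Growth inhibition was scored against vehicle-treated controls.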

[4] = NCI Yeast Anticancer Drug Screen. Data for the mgt1 strain (AID 153); conditions: S. cerevisiae mgt1 mutant growth inhibition, active compounds read high
Summary of the method: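 mgt1 strain exposed; growth vs vehicle control recorded as inhibition.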

[5] = NCI Yeast Anticancer Drug Screen. Data for the mec2-1 strain (AID 157); conditions: S. cerevisiae mec2-1 strain, active compounds read high
Summary of the method: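 Vehicle-treated cultures served as reference for growth inhibition of compound-exposed mec2-1 yeast.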

[6] = NCI Yeast Anticancer Drug Screen. Data for the rad14 strain (AID 159);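 note: 0% = growth of vehicle-treated control cultures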; conditions: S. cerevisiae rad14 strain growth inhibition, active compounds read high
Summary of the method: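 DNA repair-defective yeast, compound-exposed; % growth inhibition derived by comparison with vehicle-treated controls.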

[7] = NCI Yeast Anticancer Drug Screen. Data for the sgs1 mgt1 strain (AID 161);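 note: 0% = growth of cultures given vehicle only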; conditions: S. cerevisiae sgs1 mgt1 strain, active compounds read high
Summary of the method: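 Test agents were incubated with a DNA-repair-mutant yeast strain. Growth was then read and compared against vehicle-treated controls.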

[8] = NCI Yeast Anticancer Drug Screen. Data for the CLN2oe strain (AID 163);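 note: 0% = growth of vehicle-only control cultures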; conditions: S. cerevisiae CLN2oe strain, active compounds read high
Summary of the method: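 Inhibition relative to vehicle-treated yeast is reported. Cells: strain with genetic alteration in cell-cycle control, grown with compound.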

[9] = NCI Yeast Anticancer Drug Screen. Data for the cln2 rad14 strain (AID 165);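 note: 0% = growth equal to vehicle treated cultures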; conditions: S. cerevisiae cln2 rad14 strain, active compounds read high
Summary of the method: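 Each compound was tested on cln2 rad14 yeast. Inhibition of growth was calculated against vehicle-exposed controls.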

[10] = NCI Yeast Anticancer Drug Screen. Data for the bub3 strain (AID 167); conditions: S. cerevisiae bub3 mutant strain, active compounds read high
Summary of the method: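 In this screen, a yeast mutant lacking normal mitotic checkpoint function is challenged with compound. Relative growth versus vehicle gives the inhibition value.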

[11] = NCI Yeast Anticancer Drug Screen. Data for the wt2 strain (AID 169);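 note: 0% = growth of vehicle-treated yeast cultures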; conditions: S. cerevisiae wt2 strain growth inhibition, active compounds read high
Summary of the method: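 Inhibition of yeast growth was determined after compound treatment, normalised to controls receiving only vehicle.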

[12] = NCI Yeast Anticancer Drug Screen. Data for the mlh1 strain (AID 171);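 note: 0% = growth of vehicle-treated control cultures of the same strain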; conditions: S. cerevisiae mlh1 strain growth inhibition, active compounds read high
Summary of the method: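 Vehicle-normalised growth inhibition of a repair- or checkpoint-altered yeast strain following compound treatment.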

[13] = NCI Yeast Anticancer Drug Screen. Data for the sgs1 strain (AID 173);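 note: 0% = growth of vehicle-only control cultures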; conditions: S. cerevisiae sgs1 mutant, active compounds read high
Summary of the method: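 Screen format: yeast with repair or checkpoint alterations, compound exposure, growth read relative to vehicle.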

[14] = NCI Yeast Anticancer Drug Screen. Data for the mlh1 rad18 strain (AID 175); conditions: S. cerevisiae mlh1 rad18 strain growth inhibition, active compounds read high
Summary of the method: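 Vehicle-treated cultures served as the reference for growth inhibition in a yeast strain carrying DNA damage repair alterations exposed to each compound.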

[15] = NCI Yeast Anticancer Drug Screen. Data for the rad18 strain (AID 177); conditions: S. cerevisiae rad18 mutant growth inhibition, active compounds read high
Summary of the method: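 Test articles were incubated with altered yeast defective in DNA damage repair. Results are given as inhibition of growth versus vehicle.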

[16] = NCI Yeast Anticancer Drug Screen. Data for the rad50 strain (AID 155);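 note: 0% = growth of vehicle-only cultures of the same strain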; conditions: S. cerevisiae rad50 strain growth inhibition, active compounds read high
Summary of the method: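 DNA repair mutant yeast, compound exposure, growth read-out; inhibition is taken relative to vehicle.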

[17] = at 5.0 µM (retest, dose inferred, filed as 0.5)
[18] = at 50.0 µM (retest, dose inferred, filed as 5.0)

Structure (SMILES): C[C@@]12CCC(=O)C=C1CC[C@H]1C2=CC[C@]2(C)C1CC[C@@]2(C)O (stereo partly drawn)
- growth inhibition ([1]; at 1.2 µM): -12%
- growth inhibition ([1]; at 3.7 µM): -3%
- growth inhibition ([1]; at 11.0 µM): -4%
- growth inhibition ([1]; at 33.0 µM): 69%
- growth inhibition ([1]; at 100.0 µM): 91% (active)
- growth inhibition ([2]; at 1.2 µM): -13%
- growth inhibition ([2]; at 3.7 µM): -26%
- growth inhibition ([2]; at 11.0 µM): -23%
- growth inhibition ([2]; at 33.0 µM): 54%
- growth inhibition ([2]; at 100.0 µM): 91% (active)
- growth inhibition ([3]; at 1.2 µM): -1%
- growth inhibition ([3]; at 3.7 µM): -6%
- growth inhibition ([3]; at 11.0 µM): -8%
- growth inhibition ([3]; at 33.0 µM): -12%
- growth inhibition ([3]; at 100.0 µM): 1%
- growth inhibition ([4]; at 1.2 µM): 12%
- growth inhibition ([4]; at 3.7 µM): 19%
- growth inhibition ([4]; at 11.0 µM): 38%
- growth inhibition ([4]; at 33.0 µM): 86% (active)
- growth inhibition ([4]; at 100.0 µM): 96% (active)
- growth inhibition ([5]; at 1.2 µM): 8%
- growth inhibition ([5]; at 3.7 µM): 10%
- growth inhibition [5, 17]: 44%
- growth inhibition ([5]; at 11.0 µM): 15%
- growth inhibition ([5]; at 33.0 µM): 85% (active)
- growth inhibition [5, 18]: 82% (active)
- growth inhibition ([5]; at 50.0 µM): 66.5%
- growth inhibition ([5]; at 100.0 µM): 96% (active)
- growth inhibition ([6]; at 1.2 µM): -22%
- growth inhibition ([6]; at 3.7 µM): -25%
- growth inhibition ([6]; at 11.0 µM): -10%
- growth inhibition ([6]; at 33.0 µM): 70% (active)
- growth inhibition ([6]; at 100.0 µM): 92% (active)
- growth inhibition [7, 17]: -27%
- growth inhibition [7, 18]: 78% (active)
- growth inhibition ([7]; at 50.0 µM): 77.5% (active)
- growth inhibition ([8]; at 1.2 µM): 32%
- growth inhibition ([8]; at 3.7 µM): -2%
- growth inhibition ([8]; at 11.0 µM): 0%
- growth inhibition ([8]; at 33.0 µM): 75% (active)
- growth inhibition ([8]; at 100.0 µM): 93% (active)
- growth inhibition [9, 17]: 46%
- growth inhibition [9, 18]: 30%
- growth inhibition ([9]; at 50.0 µM): 56.9%
- growth inhibition ([10]; at 1.2 µM): -1%
- growth inhibition ([10]; at 3.7 µM): 19%
- growth inhibition [10, 17]: -28%
- growth inhibition ([10]; at 11.0 µM): 28%
- growth inhibition ([10]; at 33.0 µM): 80% (active)
- growth inhibition [10, 18]: 54%
- growth inhibition ([10]; at 50.0 µM): 75.5% (active)
- growth inhibition ([10]; at 100.0 µM): 96% (active)
- growth inhibition ([11]; at 1.2 µM): -26%
- growth inhibition ([11]; at 3.7 µM): -19%
- growth inhibition ([11]; at 11.0 µM): -18%
- growth inhibition ([11]; at 33.0 µM): 64%
- growth inhibition ([11]; at 100.0 µM): 92% (active)
- growth inhibition ([12]; at 1.2 µM): -27%
- growth inhibition ([12]; at 3.7 µM): -11%
- growth inhibition ([12]; at 11.0 µM): 4%
- growth inhibition ([12]; at 33.0 µM): 63%
- growth inhibition ([12]; at 100.0 µM): 90% (active)
- growth inhibition ([13]; at 1.2 µM): 1%
- growth inhibition ([13]; at 3.7 µM): -6%
- growth inhibition ([13]; at 11.0 µM): 14%
- growth inhibition ([13]; at 33.0 µM): 72% (active)
- growth inhibition ([13]; at 100.0 µM): 91% (active)
- growth inhibition [14, 17]: 25%
- growth inhibition [14, 18]: 58%
- growth inhibition ([14]; at 50.0 µM): 50.5%
- growth inhibition ([15]; at 1.2 µM): -2%
- growth inhibition ([15]; at 3.7 µM): 0%
- growth inhibition ([15]; at 11.0 µM): 10%
- growth inhibition ([15]; at 33.0 µM): 76% (active)
- growth inhibition ([15]; at 100.0 µM): 92% (active)

Structure (SMILES): COc1cccc2c1C(=O)c1c(O)c3c(c(O)c1C2=O)C[C@@](O)(/C(C)=N\O)C[C@@H]3OC1CC(N)C(O)C(C)O1 (stereo partly drawn)
- growth inhibition ([1]; at 1.2 µM): 8%
- growth inhibition ([1]; at 3.7 µM): 27%
- growth inhibition ([1]; at 11.0 µM): 61%
- growth inhibition ([1]; at 33.0 µM): 84% (active)
- growth inhibition ([1]; at 100.0 µM): 90% (active)
- growth inhibition ([2]; at 1.2 µM): 6%
- growth inhibition ([2]; at 3.7 µM): 1%
- growth inhibition ([2]; at 11.0 µM): 8%
- growth inhibition ([2]; at 33.0 µM): 19%
- growth inhibition ([2]; at 100.0 µM): 29%
- growth inhibition ([3]; at 1.2 µM): 7%
- growth inhibition ([3]; at 3.7 µM): 29%
- growth inhibition ([3]; at 11.0 µM): 63%
- growth inhibition ([3]; at 33.0 µM): 82% (active)
- growth inhibition ([3]; at 100.0 µM): 89% (active)
- growth inhibition ([16]; at 1.2 µM): 13%
- growth inhibition ([16]; at 3.7 µM): 52%
- growth inhibition [16, 17]: 22%
- growth inhibition ([16]; at 11.0 µM): 79% (active)
- growth inhibition ([16]; at 33.0 µM): 89% (active)
- growth inhibition [16, 18]: 93% (active)
- growth inhibition ([16]; at 50.0 µM): 91.6% (active)
- growth inhibition ([16]; at 100.0 µM): 93% (active)
- growth inhibition ([5]; at 1.2 µM): -2%
- growth inhibition ([5]; at 3.7 µM): 3%
- growth inhibition [5, 17]: 0%
- growth inhibition ([5]; at 11.0 µM): 14%
- growth inhibition ([5]; at 33.0 µM): 27%
- growth inhibition [5, 18]: -14%
- growth inhibition ([5]; at 50.0 µM): 5.75%
- growth inhibition ([5]; at 100.0 µM): 38%
- growth inhibition ([6]; at 1.2 µM): 1%
- growth inhibition ([6]; at 3.7 µM): 3%
- growth inhibition ([6]; at 11.0 µM): 8%
- growth inhibition ([6]; at 33.0 µM): 29%
- growth inhibition ([6]; at 100.0 µM): 63%
- growth inhibition [7, 17]: -5%
- growth inhibition [7, 18]: 26%
- growth inhibition ([7]; at 50.0 µM): -9.9%
- growth inhibition ([8]; at 1.2 µM): -1%
- growth inhibition ([8]; at 3.7 µM): 2%
- growth inhibition ([8]; at 11.0 µM): 8%
- growth inhibition ([8]; at 33.0 µM): 13%
- growth inhibition ([8]; at 100.0 µM): 44%
- growth inhibition [9, 17]: 3%
- growth inhibition [9, 18]: 18%
- growth inhibition ([9]; at 50.0 µM): 26.2%
- growth inhibition ([10]; at 1.2 µM): -2%
- growth inhibition ([10]; at 3.7 µM): 0%
- growth inhibition [10, 17]: 35%
- growth inhibition ([10]; at 11.0 µM): 5%
- growth inhibition ([10]; at 33.0 µM): 25%
- growth inhibition [10, 18]: 18%
- growth inhibition ([10]; at 50.0 µM): -23.6%
- growth inhibition ([10]; at 100.0 µM): 47%
- growth inhibition ([11]; at 1.2 µM): 0%
- growth inhibition ([11]; at 3.7 µM): 1%
- growth inhibition ([11]; at 11.0 µM): 12%
- growth inhibition ([11]; at 33.0 µM): 25%
- growth inhibition ([11]; at 100.0 µM): 37%
- growth inhibition ([12]; at 1.2 µM): 1%
- growth inhibition ([12]; at 3.7 µM): -1%
- growth inhibition ([12]; at 11.0 µM): 11%
- growth inhibition ([12]; at 33.0 µM): 26%
- growth inhibition ([12]; at 100.0 µM): 49%
- growth inhibition ([13]; at 1.2 µM): 0%
- growth inhibition ([13]; at 3.7 µM): 5%
- growth inhibition ([13]; at 11.0 µM): 15%
- growth inhibition ([13]; at 33.0 µM): 29%
- growth inhibition ([13]; at 100.0 µM): 48%
- growth inhibition [14, 17]: 9%
- growth inhibition [14, 18]: 46%
- growth inhibition ([14]; at 50.0 µM): 13.8%
- growth inhibition ([15]; at 1.2 µM): 3%
- growth inhibition ([15]; at 3.7 µM): 10%
- growth inhibition ([15]; at 11.0 µM): 20%
- growth inhibition ([15]; at 33.0 µM): 43%
- growth inhibition ([15]; at 100.0 µM): 75% (active)
